GRK2 aptamer HTS: compounds blocking aptamer binding on GRK2 – biochemical, human GRK2, bead flow cytometry, HTS, primary screen; inhibition of aptamer binding, % at 10 µM; AID 488847, 2010; actives 0.59% (n = 330,000); FAM-aptamer displacement from GRK2; Beta-adrenergic receptor kinase 1 (Homo sapiens), P25098;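 active means inhibition of aptamer binding above 40%, roughly 3 SD of noise, on plates passing a quality check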;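 further: median bead fluorescence of bound FAM aptamer so fluorescent compounds give negative values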
ATG4B inhibitor: ATG4B protease inhibitors, primary screen, biochemical, fluorescence, uHTS; Cysteine protease ATG4B (Homo sapiens), Q9Y4P1; ATG4B cleavage of LC3-PLA2, NBD-HPC fluorescence, 1 h; inhibition, % at 8.33 µM; actives 0.51% (n = 340,000); AID 504462, 2011; in the data active means inhibition above about 40%
Target sequence (Q9Y4P1 whole entry, looked up): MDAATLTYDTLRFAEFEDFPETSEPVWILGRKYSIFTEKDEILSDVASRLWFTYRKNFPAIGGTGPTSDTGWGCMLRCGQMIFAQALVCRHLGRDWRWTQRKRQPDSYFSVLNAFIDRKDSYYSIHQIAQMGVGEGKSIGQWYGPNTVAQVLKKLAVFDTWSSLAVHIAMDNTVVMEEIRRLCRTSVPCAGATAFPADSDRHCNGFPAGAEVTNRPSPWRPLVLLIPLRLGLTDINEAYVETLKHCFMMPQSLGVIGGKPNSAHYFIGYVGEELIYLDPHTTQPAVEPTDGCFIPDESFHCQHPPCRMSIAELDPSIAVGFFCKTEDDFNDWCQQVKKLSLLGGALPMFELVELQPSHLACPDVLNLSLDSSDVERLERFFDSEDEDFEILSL
Yeast superoxide: reduction of superoxide in aged yeast, primary screen, HTS; superoxide response (% of plate mean), % at 10 µM; S. cerevisiae aged cells, superoxide DHE fluorescence; stronger effect = lower value; actives 0.18% (n = 330,000);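 active means superoxide response under a set limit, about three screen SD below normal, cut at about 65% in these data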;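 further: yeast aged for seven days with compound at 30 °C before DHE staining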
Efflux pump inh: inhibitors of Candida efflux pumps in yeast, primary screen, S. cerevisiae, Nile Red, multiplex | S. cerevisiae Candida pump triplex | actives 0.44% (n = 330,000) | inhibition, % at 10 µM;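 active means plate passing quality check with inhibition over a set limit, or well fluorescence over plate mean plus 4 SD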;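 further: Nile Red retained in pooled yeast measured as flow cytometry median fluorescence; higher means more Nile Red kept so more efflux inhibition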
ATG4B conf: ATG4B protease inhibitors, retest, confirmation, biochemical, fluorescence, single concentration | shares compounds with ATG4B inhibitor | ATG4B protease fluorescent substrate cleavage assay | inhibition, % at 8.33 µM | actives 92% (n = 320) | AID 504757, 2011; in the data active means inhibition above about 39%
PLA2 counter: PLA2 enzyme inhibition, counter-screen for ATG4B inhibitor project, biochemical, single concentration, uHTS hits; actives 66% (n = 1,600); inhibition, % at 8.33 µM; shares compounds with ATG4B inhibitor; AID 588402, 2011; purified PLA2, NBD-C6-HPC fluorescence, 45 min; in the data active means inhibition above about 50%
Target sequence (P04054 whole entry, looked up): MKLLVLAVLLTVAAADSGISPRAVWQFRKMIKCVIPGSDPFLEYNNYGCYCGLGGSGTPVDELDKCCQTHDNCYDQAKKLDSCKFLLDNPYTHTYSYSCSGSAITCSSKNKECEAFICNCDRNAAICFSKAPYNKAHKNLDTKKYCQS
A number is an active result; . = inactive; / = not tested or not shown. A selection: hits, their analogues and other compounds. The true share with any hit is near 1.6%.

SMILES | GRK2 aptamer HTS | ATG4B inhibitor | Yeast superoxide | Efflux pump inh | PLA2 counter | others
Cc1ccc(O)c(C(=O)c2cnn(C(=O)COc3ccc(Cl)cc3)c2)c1 | . | . | . | . | /
COc1ccc(CN2CC(=O)N(c3cccc(Cl)c3)C2=S)cc1OC | . | . | . | . | /
CC(C)[N+]1=C2C=CC=CC=C2SC12C([N+](=O)[O-])=CC(=[N+]([O-])[O-])C=C2[N+](=O)[O-] (configuration not stated) | . | . | . | . | /
COc1cc(NS(=O)(=O)c2ccc(NC(=S)NC(=O)/C=C/c3ccco3)cc2)ncn1 | / | 56 | / | / | . | ATG4B conf=46
Cc1cccc2nc(-c3ccccc3)nc(N3CCC(O)(c4ccc(Cl)cc4)CC3)c12 | . | 41.5 | . | . | .
CCc1ccc(C2C(C#N)=C(N)N(N(C)C)C3=C2C(=O)CCC3)cc1 (configuration not stated) | . | . | . | . | /
S=C(NCc1ccccc1)NCc1cccc(CNC(=S)NCc2ccccc2)c1 | . | 68 | . | . | 77
Cc1ccc(N(C(=O)Cn2nnc(-c3ccc(F)cc3)n2)C(C(=O)NC(C)(C)C)c2ccncc2)cc1 (configuration not stated) | . | . | . | . | /
Oc1ccc2ccccc2c1/C=N/Nc1nnc(-c2ncc[nH]2)c2ccccc12 | . | 48 | . | . | . | ATG4B conf=49
O=C(c1ccc(Cl)cc1)c1oc2ccccc2c1CS(=O)(=O)c1ccccc1 | . | 43 | . | . | .
COc1ccc(N(CC(=O)NCc2ccccc2)S(=O)(=O)c2c(C)n[nH]c2C)cc1 | . | . | . | . | /
CC(=O)c1ccc(N=C2SCCCN2C(=O)C2CCCC2)cc1 | . | . | . | . | /
O=C1Nc2ccc(F)cc2C12Nc1ccccc1-c1nnc(SCc3ccccc3)nc1O2 (configuration not stated) | . | . | . | . | /
Cc1ccc2nc3c(c(Nc4ccc5c(c4)OCCO5)c2c1)CCC3 | . | 42 | . | . | . | ATG4B conf=65
COc1ccc2[nH]c(C(=O)N3CCc4ccccc4C3)c(C)c2c1 | . | 62 | . | . | 64
C[C@H]1CN([C@@H](C)CO)C(=O)c2cc(NC(=O)Cc3ccccc3)ccc2O[C@H]1CN(C)Cc1ccccc1 | . | . | . | . | /
Cc1cc(OCC(=O)Nc2ccc(S(=O)(=O)NC3=NCCCCC3)cc2)c(C(C)C)cc1Cl | . | 48 | . | . | 56
Cc1ccccc1N1C(=O)CN(Cc2sccc2C)C1=S | . | 65 | . | . | 79
NS(=O)(=O)c1cc(C(=O)N2CCNC(=O)C2)ccc1Cl | . | . | . | . | /
NC(=O)C1CCN(C2=C(NS(=O)(=O)c3ccc(Br)cc3)C(=O)c3ccccc3C2=O)CC1 | . | 64 | . | . | 60
S=C(NCc1ccccc1)NCc1cccc(Cl)c1 | . | 64 | . | . | 78
Cc1ccc(Oc2cc(NC(=O)CCCn3nc([N+](=O)[O-])cc3C)cc([N+](=O)[O-])c2)cc1 | . | 67 | . | . | 65
COc1ccc(CN2CC(=O)N(c3ccccc3OC)C2=S)cc1OC | . | . | . | . | /
COc1ccc(C(=O)N2CCCC(Nc3ccc(C(C)C)cc3)C2)c(OC)n1 (configuration not stated) | . | 76.5 | . | . | 78.2
Cc1ccc(-c2nc3ccccc3[nH]2)cc1NC(=O)c1ccc2c(c1)OCO2 | . | . | . | . | /
SMILES | GRK2 aptamer HTS | ATG4B inhibitor | Yeast superoxide | Efflux pump inh | PLA2 counter | others
O=C(COc1ccccc1-c1ccccc1)NCc1cccc(Cl)c1 | . | 56 | . | . | . | ATG4B conf=57
O=Nc1[nH]c(=O)c(/C=C(\O)c2ccccc2)nc1NO | . | . | . | . | /
CSCCC(NC(=O)C1CCC(C)CC1)C(=O)NCCN1CCC(C)CC1 (configuration not stated) | . | . | . | . | /
O=C(O)/C=C\C(=O)Nc1ccc(Oc2ccccc2)cc1 | . | . | . | . | /
O=C(Nc1ccc(Cl)cc1)NC1CCCc2ccccc21 (configuration not stated) | . | 68.0 | . | . | 66.2
CN(Cc1cccc(F)c1)C(=O)c1ccc(S(=O)(=O)N2CCCCCC2)cc1 | . | . | . | . | /
C=CCN1C(=O)C(=O)N(Cc2nc3ccccc3s2)C1=O | . | . | . | . | /
Cc1ccc(S(=O)(=O)Oc2ccc(C(c3c(C)[nH][nH]c3=O)c3c(C)[nH][nH]c3=O)cc2)cc1 | . | 70.4 | . | . | 67.9
Clc1ccc(CSc2nnc(-c3ccccn3)n2Cc2ccco2)c(Cl)c1 | . | 41 | . | . | 55
CC1CCCCC1NC(=O)CCN1C(=O)C2C3C=CC(C3)C2C1=O (configuration not stated) | . | . | . | . | /
O=C(O)/C=C\C(=O)Nc1ccccc1C(=O)N1CCC(O)(c2ccc(Cl)cc2)CC1 | / | . | / | / | /
Cc1cccc(Cc2cnc(N3C(=N)SC(c4ccccc4)C3=O)s2)c1 (configuration not stated) | . | 49.6 | . | . | .
O=C1NC(=O)/C(=C/c2ccccc2OCc2ccccc2)S1 | . | 46 | . | . | 53
O=C(NC(Cc1c[nH]c2ccccc12)C(=O)Nc1ccc(OC(F)(F)F)cc1)c1cccs1 (configuration not stated) | . | . | . | . | /
O=c1c2ccccc2c(-c2ccc(O)cc2)nn1-c1cccc(C(F)(F)F)c1 | . | 59.5 | . | . | 72.3
O=C(N[C@@H](Cc1ccccc1)C(=O)N1CCN(S(=O)(=O)c2ccccc2F)CC1)c1ccco1 | . | . | . | . | /
Cc1c(C(=O)N/N=C/c2cccs2)nnn1-c1nonc1N | . | . | . | . | /
Cc1ccc(S(=O)(=O)N2CCOCC2)cc1NC(=O)CSc1nc2ccccc2c(=O)n1Cc1ccccc1 | . | . | . | . | /
COc1ccc(N2C(=O)c3ccccc3NC23CCC(C)CC3)cc1 (configuration not stated) | . | 45.0 | . | . | . | ATG4B conf=61.1
O=C(Nc1ccc2nc(-c3cccs3)c(-c3cccs3)nc2c1)NC1CC1 | . | 72 | . | . | 81
COC(=O)c1ccc(CSc2nc3c(c(=O)n2-c2ccc(Br)cc2)SCC3)o1 | . | 65 | . | . | 73
Cc1c(C(=O)N2CCc3ccccc3C2)sc2nc(-c3ccccc3)cn12 | . | 45 | . | . | 53
Cc1ccc(C)c(C(C)NC(=S)NCc2ccc(F)cc2)c1 (configuration not stated) | . | 49 | . | . | 50
O=c1cc(-c2ccccc2Cl)oc2c(NS(=O)(=O)c3ccccc3C(F)(F)F)ccc(O)c12 | . | 42 | . | . | 53
O=[N+]([O-])c1ccccc1Nc1c2ccccc2nc2ccccc12 | . | . | . | . | /

Screening results deposited in PubChem BioAssay by several laboratories.
